This passage reports Potency and activation, negative = inhibition results from PubChem BioAssay AID485297 (National Center for Advancing Translational Sciences (NCATS), 2010).

Out of some 320,000 compounds screened, about 9,100 (2.8%) were called active. Roughly 3% stayed inconclusive and do not appear here. Shown is part of a subset that was picked to be rich in actives. Where a call stands in place of a potency, no number is given. Unmarked numbers belong to inactive results. Calls follow the shape of the dose curve; as a rule, active = well fitted activation curve with a large enough effect; inconclusive = small, poorly fitted or top-dose-only effect; inactive = no such curve, though single readings can be large or run the other way.
Potency is read from the fitted curve at half-maximal effect.

The assay is described as follows: qHTS Assay for Rab9 Promoter Activators. Also: nearly all actives have a fitted effect of over 60% in size. To be noted: Huh7 Rab9 promoter-luciferase reporter, luminescence, 24 h; series mostly up to 9.22 µM. From the text: NIH Chemical Genomics Center [NCGC] NIH Molecular Libraries Probe Production centers Network [MLPCN] MLPCN Grant: MH089537-01 Assay Submitter (PI): Yiannis A. Ioannou NCGC Assay Overview: Niemann Pick Type C (NPC) is a rare neurodegenerative lipidosis that is characterized by lipid storage in the endosomal/lysosomal system. Treatment modalities for this devastating disease are currently non-existent due to the severe obstacles associated with accessing the central nervous system with proteins or genes (Ioannou, 2000). We have developed a new paradigm, termed "Orphan Receptor Bypass Therapy" (ORByT), to address these disorders. This paradigm posits the existence of endogenous "suppressor" proteins whose expression can dramatically improve LSD pathogenesis. The goal is the identification/discovery of small chemical compounds that can modulate the expression of these proteins and provide a new treatment modality for these devastating disorders. One such protein whose overexpression reverses aspects of the NPC phenotype is Rab9. We have developed and optimized a cell based luciferase reporter assay in 1536 well format for the identification of up-regulators of the Rab9 promoter.
The Rab9 promoter is cloned in front of the luciferase reporter gene, therefore […] promoter activation results in luciferase expression. Frozen stock of the Rab9 promoter transfected Huh7 cells were obtained from the laboratory of Dr. Yiannis Ioannou (The Mount Sinai School of Medicine, New York, NY). Cells were propagated and maintained at NCGC in medium containing RPMI-1640 supplemented with 10% FBS, 2mM L-glutamine, and 50ug/ml penicillin/streptomycin. Cells were harvested in and plated for assays in OP-MEM I reduced-serum medium supplemented with 10% FBS. The Amplite luciferase reporter gene assay kit was purchased from ABD Bioquest and prepared/stored according to manufacturers recommendations. qHTS Assay Setup: 1.Dispensed 5ul of Huh7 cells stably expressing Rab9-luciferase at a density of 1500 cells per well 1536-well plates. 2.Incubate cells at 37C, 5% CO2, and 95% humidity for 2 hours. 3.Transferred 23nl per well of compound in DMSO solution. 4.Incubated at 37C, 5% CO2, and 95% humidity for 24 hours. 5.Dispensed 3ul per well of Amplite reagent(ABD Bioquest) per well. 6.Incubate at ambient for 10 minutes. 7.Read using the luminescence protocol on the ViewLux plate reader (Perkin Elmer).
In general terms: In qHTS, concentration-response curves come from the screen itself.
Take `O=C(CN1C(=O)NC2(CCOc3ccccc32)C1=O)NCc1ccc(F)cc1` (centres undefined): the Potency result is “inactive”.
For the compound `CCOc1cccc2cc(C(=O)OCC(=O)Nc3c(C)cccc3CC)c(=O)oc12`, the Potency entry was “inactive”.
On to `Cc1ccc(C(=O)N/C(=C/c2cccs2)C(=O)NCC2CCCO2)cc1` (centres undefined), for which the Potency entry is “inactive”.
In the case of `CCN(C(=O)COC(=O)CCOc1cccc(C)c1)c1c(N)n(Cc2ccccc2)c(=O)[nH]c1=O`, the Potency result is “inactive”.
On the same count and under the same terms, next, `O=C1C=C(c2cccc(Br)c2)C[C@@H](c2ccc(F)cc2)C1`: “inactive”; `COc1ccc(OC)c(S(=O)(=O)Nc2c(C)nn(C)c2C)c1`: “inactive”.
Same read-out and setting: next, `Cc1cccc(NS(=O)(=O)c2cccc(C(=O)NNC(=O)c3ccccc3O)c2)c1`: “inactive”; `CCOC(=O)CC1(NC(=O)c2cc(COc3cncc(Cl)c3)on2)CCCCC1`: “inactive”; `O=C(NCCCn1ccnc1)c1cc(-c2ccccc2)on1`: 3.98 µM (active).
Regarding `COc1ccccc1S(=O)(=O)NCc1ccc(C(=O)N(C)Cc2ccc(F)cc2)cc1`, the Potency entry was “inactive”.
For `O=C(NCc1cccc(Cl)c1)C1=CC=CN2CCS(=O)(=O)N=C12`, the Potency entry is “inactive”.
On the same count and under the same terms, in the case of `O=C(/C=C/NCc1ccc(F)cc1)c1ccccc1` it was “inactive”; in that of `C=CCn1c(CCNC(=O)c2cccs2)n[nH]c1=S`, “inactive”; in that of `O=C(Cn1ncc(N2CCCC2)c(Br)c1=O)c1ccc(Cl)cc1`, 1.41 µM (active).
Turning to `CCN(C(=O)COC(=O)Cc1c(F)cccc1Cl)c1c(N)n(Cc2ccccc2)c(=O)[nH]c1=O`, the Potency entry was “inactive”.
Same read-out and setting: in the case of `COc1ccc(C2=NN(C(=O)CSc3nnnn3C)C(c3ccco3)C2)cc1` (centres undefined) it was “inactive”.
Same read-out and setting: in the case of `O=C(c1ccc(Cl)cc1)c1cnc(Nc2ccccc2)s1` it was 3.98 µM (active).
Consider `CC(=O)Oc1cccc(C(=O)Nc2ccccc2NC(=O)c2cccc(OC(C)=O)c2)c1`, for which the Potency result was “inactive”.
For the compound `COc1ccc(CCNC(=O)COC(=O)C2CC2C)cc1` (centres undefined), the Potency entry is “inactive”.
Consider `CCC(C)C(N=C1NS(=O)(=O)c2ccccc21)C(=O)N1CCC(C)CC1` (centres undefined), for which the Potency result was “inactive”.
For the compound `O=C(COC(=O)C1CC2CCCC(C1)C2=O)NC(=O)c1ccccc1` (centres undefined), the Potency result is “inactive”.
Same read-out and setting: next, `CC1CCCC(NC(=O)c2cc(S(=O)(=O)N3CCCCC3)ccc2Cl)C1C` (centres undefined): “inactive”; `Cc1ccc(C(=O)Nc2cccc3ncccc23)cc1[N+](=O)[O-]`: “inactive”; `Cc1ccc(Nc2nnc(SCC(=O)c3cc4ccccc4o3)s2)cc1C`: “inactive”.
As to `O=C(Nc1ccc2oc(-c3ccc4ccccc4c3)nc2c1)c1cccs1`, the Potency was 1.26 µM (active).
The same measure, in the same setting: in the case of `O=C(COC(=O)c1ccccc1Cl)NC1CCCCCCC1` it was “inactive”.
On the same count and under the same terms, next, `CC(=O)Nc1ccc(NC(=O)CCN2C(=O)C3CC=CCC3C2=O)cc1` (centres undefined): “inactive”; `COc1ccc(Cl)cc1NC(=O)CN(C)CC(=O)Nc1ccc2c(c1)OCO2`: “inactive”.
Still for that read-out and setting: in the case of `C/C(=N\NC(=O)OC(C)(C)C)c1ccc[nH]1` it was 2.82 µM (active); in that of `C=CCNc1nc(N)c(C(=C(C#N)C#N)c2ccccc2)s1`, “inactive”.
For the compound `C=CCn1c(=NC(=O)c2ccc(S(=O)(=O)N3CCCC3)cc2)sc2cc(NC(C)=O)ccc21`, the Potency entry was “inactive”.
With `CC(C)CN(C(=O)CSc1nncn1C)C1CCS(=O)(=O)C1` (centres undefined), the Potency result is “inactive”.
`CCCn1c(N)c(C(=O)CSc2nnc3n2CCCCC3)c(=O)[nH]c1=O`: the Potency result was “inactive”.
As to `CN(Cc1ccccc1)S(=O)(=O)c1nnc(NC(=O)c2ccccc2F)s1`, the Potency result is “inactive”.
Still for that read-out and setting: in the case of `COc1ccc(/C=C(\C#N)C(=O)NCCCn2ccnc2)cc1` it was “inactive”; in that of `Cc1ccc(-n2cc3ccc([N+](=O)[O-])cc3n2)cc1`, 0.355 µM (active).
For the compound `Cn1nc(-c2ccccc2)c2cc([N+](=O)[O-])ccc21`, the Potency result is “inactive”.
`COc1ccc(C(=O)Nc2ccc(N3CCC(C)CC3)cc2)cc1Br`: the Potency entry is “inactive”.
For `CC(C)(C)c1csc(NC2=NS(=O)(=O)c3ccccc32)n1`, the Potency is 1.26 µM (active).
With `CC1CCc2sc(C(=O)NCC(c3ccco3)N3CCCCC3)cc2C1` (centres undefined), the Potency result is “inactive”.
In the case of `CSCCC(NC(=O)COc1ccccc1)C(=O)N(C)CC(=O)Nc1ccc(C)cc1` (centres undefined), the Potency entry was “inactive”.
On the same count and under the same terms, in the case of `CC(C)c1ccc(N2CCN(C(=O)c3ccccc3NC(=O)/C=C(\C(=O)O)c3ccccc3)CC2)cc1` it was “inactive”; in that of `Cc1nonc1C1CCCN1C(=O)c1cc(COc2cccc(C(F)(F)F)c2)on1` (centres undefined), “inactive”.
Still for that read-out and setting: in the case of `C=CCn1c(C)cc(C2=NNC(=NCC)SC2)c1C` it was “inactive”; in that of `Cc1ccc(OCCCC(=O)Nc2ccc3c(c2)OCCO3)cc1`, “inactive”; in that of `O=C(Cc1ccc(F)cc1)N/N=C/c1ccc2c(c1)OCO2`, 2.82 µM (active).
In the case of `Cc1ccccc1N/N=C/c1ccc(N2CCOCC2)cc1`, the Potency is 2 µM (active).
With `O=C(N/N=C/c1cccc([N+](=O)[O-])c1)C1CC(=O)N(c2ccc(Br)cc2)C1` (centres undefined), the Potency result is “inactive”.
`O=C(NCc1cccnc1)c1cccc(-c2cc3ccccc3oc2=O)c1`: the activation, negative = inhibition is -2.68% [at 1.84 µM].
In the case of `CC(OC(=O)/C=C/c1ccccc1)C(=O)Nc1ccc(C(N)=O)cc1` (centres undefined), the Potency entry is “inactive”.
As for `CCOc1ccc(NC(=O)CN(C)C(=O)Cc2sc(C)nc2-c2ccc(F)cc2)cc1OCC`, the Potency entry was “inactive”.
For `CCn1c(SCC(=O)Nc2ccc3c(c2)OCCO3)nnc1C(C)C`, the Potency result was “inactive”.
Regarding `Cc1ccc(NC(=O)CCCNC(=O)c2ccc(Cl)cc2)cc1S(=O)(=O)N1CCOCC1`, the Potency entry was “inactive”.
In the case of `CC(=O)c1c(C)[nH]c(C(=O)OCC(=O)Nc2c(C)cccc2C)c1C`, the Potency entry was “inactive”.
On the same count and under the same terms, in the case of `COc1ccc(CC(=O)c2ccc(O)cc2O)cc1OC` it was “inactive”; in that of `CC(C)OCCCNC(=S)N1CCC(C(=O)c2ccc3c(c2)OCCO3)CC1`, “inactive”; in that of `CCc1ccc(NC(=O)N2CCc3ccccc3C2)cc1`, 2.24 µM (active).
As to `CCCCCc1c(C)nc(N2CCN(Cc3ccc4c(c3)OCO4)CC2)[nH]c1=O`, the Potency entry is “inactive”.
Consider `CCN(CC)C(=O)c1nc[nH]c1C(=O)N(C)Cc1ccccc1`, for which the Potency entry is “inactive”.
For `O=C(Nc1ccc(NC(=O)c2cccs2)cc1)c1ccc2ccccc2c1`, the Potency entry was “inactive”.
For `Cn1c(CC(=O)NNC(=O)c2ccccc2F)nc2ccccc21`, the Potency result is “inactive”.
The same measure, in the same setting: in the case of `CN(C)C(=O)c1ccc(NC(=O)COC(=O)c2cc3c(s2)CCCCC3)cc1` it was “inactive”; in that of `CC1CCCCC1NC(=O)COC(=O)Cc1ccc(Cl)cc1` (centres undefined), “inactive”; in that of `O=C(c1ccc(F)cc1)N1CCCC(c2nc(-c3cccs3)no2)C1` (centres undefined), “inactive”.
